Screening data: PubChem BioAssay, Johns Hopkins Ion Channel Center
This is a sample that favours compounds with a hit; in the whole collection about 1.6% have one here.
KCNQ2 inh = inhibitors of rat KCNQ2 potassium channel | O88943 | CHO-K1 KCNQ2, FluxOR thallium flux, 20 min; active compounds read low | B-score at 10 µM | 1.1% of 310,000 active;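 active = fluorescence ratio B-score at most minus 3 library SDs, with starting brightness B-score within 2 library SDs, cut at about -5.5 in these data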
KCNQ2 pot = potentiators of rat KCNQ2 potassium channel; CHO-K1 KCNQ2, FluxOR thallium flux fluorescence; active compounds read high; B-score at 10 µM; 0.54% of 310,000 active;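 active = fluorescence ratio B-score at least 3 SD of library B-scores, with initial fluorescence B-score within 3 of them, cut at about 5.3 in these data; same plate scores as AID 2156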;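 note: B-score of peak minus minimum over baseline fluorescence ratio after K+ and Tl+ stimulus; positive B-score means potentiation of KCNQ2 with more thallium influx and brighter signal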
Kir21 conf inh = confirmation of mouse Kir2.1 potassium channel inhibitors. AID 2032. Tl flux remaining, % of negative control (active compounds read low), % at 10 µM. shares compounds with KCNQ2 pot. Kir2.1-expressing cells, FluxOR thallium flux fluorescence; active compounds read low. 41% of 2,300 active;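 active = Primary-screen hit whose thallium flux fell at least 3 control SD below untreated wells in both duplicates, with normal baseline fluorescence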;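 note: 0% = blank wells without stimulus and 100% = stimulated no-compound controls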
HEK293 Tl flux = alters thallium flux in parental HEK293 cells, Kir2.1 counter-screen; FluxOR signal as % of negative control (100 = no effect), % at 10 µM; shares compounds with KCNQ2 pot; FluxOR thallium flux fluorescence; 0% = unstimulated blank wells; 19% of 2,300 active;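 active = dye signal at least 3 control SD above or below untreated wells in both duplicates, raw fluorescence within 3, either direction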;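 note: percent is based on the flux ratio of peak minus minimum fluorescence over baseline F0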
CHO-K1 ctr = alters thallium flux in parental CHO-K1 cells, KCNQ2 counter-screen; FluxOR thallium flux fluorescence; zero = vehicle mean+3SD, 100% = vehicle-minus-blank window; activity increase over 3SD of controls, % at 10 µM; shares compounds with KCNQ2 pot; AID 2282; 43% of 1,200 active;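 active = signal rise of at least 3 SD above the untreated control mean, in both duplicate wells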;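 note: counter screen of KCNQ2 potentiator hits so any rise reflects channel-independent effects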
KCNQ1 sel pot = tests whether KCNQ2 potentiators also act on human KCNQ1 | shares compounds with KCNQ2 pot | CHO KCNQ1 stable, FluxOR thallium flux fluorescence; beyond 3SD, as % of vehicle-control signal | activation over 3SD threshold, % at 10 µM | 28% of 1,200 active;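 active = fluorescence ratio rise of at least 3 SD of vehicle wells above their mean, in both replicate wells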;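 note: 0% = vehicle mean plus 3 SD and 100% = vehicle minus unstimulated blank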
Target sequence (P51787 whole entry, looked up): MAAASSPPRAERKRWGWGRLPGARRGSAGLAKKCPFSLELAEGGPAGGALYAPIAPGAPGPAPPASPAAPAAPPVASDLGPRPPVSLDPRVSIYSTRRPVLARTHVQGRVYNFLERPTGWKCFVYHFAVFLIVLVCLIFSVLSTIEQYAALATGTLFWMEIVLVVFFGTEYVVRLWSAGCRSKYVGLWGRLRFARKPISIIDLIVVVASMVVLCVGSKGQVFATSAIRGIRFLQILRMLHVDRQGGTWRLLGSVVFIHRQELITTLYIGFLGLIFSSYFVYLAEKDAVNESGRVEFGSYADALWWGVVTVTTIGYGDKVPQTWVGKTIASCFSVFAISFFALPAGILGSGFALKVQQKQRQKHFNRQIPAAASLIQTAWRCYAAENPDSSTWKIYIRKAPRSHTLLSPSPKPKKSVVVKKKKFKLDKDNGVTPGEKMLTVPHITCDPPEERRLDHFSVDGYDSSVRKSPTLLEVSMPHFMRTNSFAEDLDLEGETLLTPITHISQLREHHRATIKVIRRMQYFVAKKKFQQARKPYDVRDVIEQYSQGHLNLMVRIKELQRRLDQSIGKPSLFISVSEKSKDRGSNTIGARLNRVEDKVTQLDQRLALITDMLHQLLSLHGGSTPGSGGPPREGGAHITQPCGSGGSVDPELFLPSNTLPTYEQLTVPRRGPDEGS
KCNQ2 pot confirm = confirmation of rat KCNQ2 potassium channel potentiators; potentiation, less the hit threshold, % at 10 µM; 68% of 1,200 active; CHO-KCNQ2 cells, FluxOR thallium flux fluorescence; AID 2287; shares compounds with KCNQ2 pot;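 active = fluorescence ratio rising 3 SD or more over the vehicle control mean in both replicates, plus primary screen hit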;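 note: peak minus minimum thallium fluorescence divided by baseline after K/Tl stimulus; 0% = vehicle mean plus 3 SD and 100% = vehicle minus unstimulated blank difference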
Kir21 spec = mouse Kir2.1 off-target activity of KCNQ2 potentiators; 2% of 1,200 active; AID 2345; HEK293 Kir2.1, FluxOR thallium flux fluorescence; activity over 3SD threshold, % at 10 µM; shares compounds with KCNQ2 pot;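 active = fluorescence ratio rise of at least 3 SD above the vehicle-control mean, seen in both replicates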;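 note: 0% = vehicle mean plus 3 SD and 100% = vehicle minus no-stimulus blank window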
KCNQ2 W236L pot = rat KCNQ2 W236L mutant potentiation by KCNQ2 potentiators | shares compounds with KCNQ2 pot | CHO KCNQ2-W236L, automated patch clamp current | current increase over 3SD of negative controls (%), active compounds read high, % at 25 µM | 10% of 940 active;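 active = current increase at least 3 SD of the untreated controls above them in both duplicate recordings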
Numbers without * were called inactive; i = inactive; x = not tested or not shown.

SMILES	KCNQ2 inh	KCNQ2 pot	Kir21 conf inh	HEK293 Tl flux	others
Cc1ccc(C2CC2C(=O)NNC(=S)Nc2cccc(Cl)c2)cc1 (stereo not given)	i	18*	i	i	CHO-K1 ctr=-2;KCNQ1 sel pot=-5;KCNQ2 pot confirm=84*;Kir21 spec=-36;KCNQ2 W236L pot=i
CN(CC(=O)Nc1ccc(Cl)cc1)C(=O)CCc1nc2sc3c(c2c(=O)[nH]1)CCCC3	i	0.14	x	x
COc1ccc(CNC(=O)C2CCN(c3nc(-c4ccccc4)nc4c3CCC4)CC2)cc1	i	x	x	x
O=C(CSc1nnc(-c2ccccn2)o1)Nc1ccccc1F	i	x	x	x
Cn1nnnc1SCC(=O)N1CCCc2ccccc21	i	0.15	x	x
CC(=O)N1CCN(S(=O)(=O)c2cccc(C(=O)NCCc3ccc(Cl)cc3)c2)CC1	i	0.56	x	x
CN(CCCN1c2ccccc2CCc2ccccc21)CC(=O)c1ccc(Cl)cc1	i	x	x	x
CN(C)S(=O)(=O)c1ccc(N2CCCC2)c(C(=O)NNC(=O)COc2ccccc2Cl)c1	i	x	x	x
O=C(CCCC(=O)OCC(Cl)=C(Cl)Cl)Nc1cccc2ccccc12	i	x	x	x
CCOC(=O)C1=C(C)N=c2s/c(=C\c3ccc(C(=O)O)cc3)c(=O)n2C1c1ccc(F)cc1 (stereo not given)	i	7*	i	i	CHO-K1 ctr=11*;KCNQ1 sel pot=-30;KCNQ2 pot confirm=-12;Kir21 spec=-45;KCNQ2 W236L pot=i
Cc1ccc2c(c1)c1c(n2CC(O)CNC(CO)(CO)CO)CCCC1 (stereo not given)	i	0.98	x	x
COc1ccc(CNC(=O)c2nc(S(=O)(=O)Cc3ccccc3)ncc2Cl)cc1	i	x	x	x
CCc1cc(C(=O)OC)c(NC(=O)CC2NCCNC2=O)s1 (stereo not given)	i	0.96	x	x
Cc1cc(C)cc(N2CC(C(=O)OCC(=O)Nc3cc(C)on3)CC2=O)c1 (stereo not given)	i	x	x	x
CCOC(=O)c1ccc(NC(=O)COc2ccc(CNCCO)cc2OCC)cc1	i	0.04	x	x
COc1cc(CNC(C)c2ccccc2)cc(Cl)c1OCC(=O)Nc1ccccc1 (stereo not given)	i	x	60%*	i
O=C(NC1CCCCC1)C1CC(=O)N(Cc2ccccc2)C1 (stereo not given)	i	x	x	x
COc1ccc(-c2noc(-c3cccnc3)n2)cc1OC	i	x	x	x
CC(C)(C)NC(=O)[C@@H]1CN(Cc2cccnc2)CCN1C[C@@H](O)C[C@@H](Cc1ccccc1)C(=O)N[C@H]1c2ccccc2C[C@H]1O	i	x	x	x
CN1C(=O)[C@H]2[C@@H](/C=C/c3ccccc3)N3C(=O)CN(Cc4ccc(-c5ccccc5)cc4)C(=O)[C@@]3(Cc3ccccc3)[C@H]2C1=O	i	x	x	x
CCOc1cc(N2CCOCC2)c(OCC)cc1NC(=O)CC12CC3CC(CC(C3)C1)C2	i	23*	i	i	CHO-K1 ctr=-18;KCNQ1 sel pot=-25;KCNQ2 pot confirm=113*;Kir21 spec=-28;KCNQ2 W236L pot=0.7%*
COC(=O)c1sc(NC(=O)c2ccco2)nc1C	i	0.18	x	x
CCOC(Cn1ccc(=O)[nH]c1=O)OCC	i	x	x	x
N#CCSCC(=O)Nc1ccc(Cl)cc1	i	0.01	x	x
COc1ccc(S(=O)(=O)Nc2ccc(N3CCOCC3)cc2)cc1	i	0.52	x	x
SMILES	KCNQ2 inh	KCNQ2 pot	Kir21 conf inh	HEK293 Tl flux	others
Cc1sc2nc(CN3CCOCC3)[nH]c(=S)c2c1C	i	19*	i	412%*	CHO-K1 ctr=-13;KCNQ1 sel pot=-8;KCNQ2 pot confirm=101*;Kir21 spec=-9;KCNQ2 W236L pot=i
Cc1ccc(N/C=C/C(=O)C(C)(C)C)c(O)c1	i	8.3*	i	i	CHO-K1 ctr=-1;KCNQ1 sel pot=2.9*;KCNQ2 pot confirm=8.3*;Kir21 spec=-21;KCNQ2 W236L pot=i
c1ccc(CCNc2ccnc3cc4ccccc4cc23)cc1	i	0.82	i	i
COc1cc(C(=O)OCC(=O)c2c[nH]c3ccccc23)ccc1OCC(=O)N1CCOCC1	i	x	x	x
C=C1CCN([C@H](C(=O)OCc2cccc(C)c2)C(C)C)S(=O)(=O)c2ccccc21	i	x	x	x
COc1ccccc1C(=O)NCCNc1ccc([N+](=O)[O-])cc1Cl	i	x	x	x
COc1ccc(NS(=O)(=O)c2cn(C)cn2)c(OC)c1	i	x	x	x
Cc1cc(NC(=O)COc2ccccc2)ccc1Cl	i	x	x	x
COc1ccc(CN(C(=O)c2cc(=O)c3cc(C)cc(C)c3o2)C2CCS(=O)(=O)C2)cc1 (stereo not given)	i	0.92	x	x
O=C(c1ccco1)N1CCN(c2ncnc3c2cnn3-c2ccccc2)CC1	i	0.79	x	x
Fc1cccc(NCCc2c[nH]c3ccccc23)n1	i	1.1	x	x
C/C=C(\C)C(=O)NCCN1C2=NC[C@H](Cc3ccccc3)N2C[C@H]1Cc1ccc(O)cc1	i	0.1	x	x
O=C(Nc1ccc2[nH]ccc2c1)c1ccccc1	i	2	x	x
O=C(CN(Cc1ccccc1)C(=O)c1cc2c(s1)CCC2)NCc1cccs1	i	x	x	x
Cc1ccc(C)c(N2CC(C(=O)OCC(=O)Nc3cc(C)on3)CC2=O)c1 (stereo not given)	i	x	x	x
COc1ccccc1C(=O)NNC(=O)C(=O)NC1CCCCC1	i	8.5*	i	321%*	CHO-K1 ctr=-6;KCNQ1 sel pot=33*;KCNQ2 pot confirm=42*;Kir21 spec=-18;KCNQ2 W236L pot=i
CCn1nc(C(=O)OCc2c(C)noc2C)c2ccccc2c1=O	i	8.4*	i	i	CHO-K1 ctr=77*;KCNQ1 sel pot=-23;KCNQ2 pot confirm=-18;Kir21 spec=-42
CC1CCN(CC(=O)Nc2ccc(N3CCCCCC3)cc2)CC1	i	5.9*	x	x	CHO-K1 ctr=7.2*;KCNQ1 sel pot=-15;KCNQ2 pot confirm=-11;Kir21 spec=-62
O=C(NC(=S)N(CCCCO)C1CCCCC1)c1sc2ccccc2c1Cl	i	17*	i	i	CHO-K1 ctr=30*;KCNQ1 sel pot=28*;KCNQ2 pot confirm=56*;Kir21 spec=-8;KCNQ2 W236L pot=i
CCN(Cc1ccccc1)C(=O)Cn1cc(S(=O)(=O)NC)c(S(=O)(=O)NC)c1	i	0.19	x	x
Cn1cc(C(=O)c2ccc(Cl)cc2Cl)cc1C(=O)N/N=C(\N)COc1cccc(C(F)(F)F)c1	i	0.93	x	x
COc1ccc(NC(=O)/C(Cl)=C(/Cl)S(=O)Cc2ccccc2)cn1 (stereo not given)	i	12*	i	64%*	CHO-K1 ctr=0.3*;KCNQ1 sel pot=-15;KCNQ2 pot confirm=12*;Kir21 spec=-45;KCNQ2 W236L pot=3.2%*
CCC(C)c1ccccc1OCCCNC1CCCC1 (stereo not given)	i	1.3	63%*	i
Cc1ccccc1NC(=O)NC1(C(=O)NCC2CCCO2)CCCCC1 (stereo not given)	i	0.65	x	x
COC(=O)c1ccc2c(=O)n(CCN3CCOCC3)c(SCC(=O)Nc3ccc(OC)cc3OC)nc2c1	i	x	x	x
O=C(O)Cc1cc(I)c(Oc2ccc(O)c(I)c2)c(I)c1	i	9.9*	i	i	CHO-K1 ctr=1.9*;KCNQ1 sel pot=19*;KCNQ2 pot confirm=112*;Kir21 spec=-39;KCNQ2 W236L pot=i
Cc1ccc(S(=O)(=O)c2nc(-c3ccccc3Cl)oc2N(C)C)cc1	i	x	x	x
CN1CCOC(=O)/C1=N/Nc1cc(Cl)ccc1Cl	i	0.03	x	x
CCCCC(=O)Nc1ccccc1Oc1ccccc1	i	9*	x	x	CHO-K1 ctr=-10;KCNQ1 sel pot=-17;KCNQ2 pot confirm=19*;Kir21 spec=-81;KCNQ2 W236L pot=i
CCCNC(=O)CCCN1C(=O)c2ccccc2Sc2ncccc21	i	0.03	x	x
